Source: PubChem
MazF activator: increases E. coli MazEF RNase cleavage of RNA | P0AE70 | FAM/BHQ RNA-DNA oligo cleavage fluorescence, 5 h | activation, % at 20 µM | hit rate 0.32% among 350,000 | AID 504720; in the data active means activation above about 50%
Target sequence (P0AE70 whole entry, looked up): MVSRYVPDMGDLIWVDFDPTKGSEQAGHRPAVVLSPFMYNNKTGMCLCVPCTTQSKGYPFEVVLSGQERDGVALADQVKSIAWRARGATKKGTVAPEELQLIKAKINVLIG
Bead autofluor: flagged as autofluorescent in microsphere protease counterscreen | fluorescence intensity (concentration not given with the values) | compound autofluorescence counterscreen, microsphere flow cytometry; hits give high values | hit rate 3.1% among 360,000 | AID 624483; in the data active means fluorescence intensity above about 16000; inconclusive means no clear call, values can overlap the other calls
Anthrax LF prot: blocks Bacillus anthracis lethal factor protease; multiplex microsphere protease cleavage assay, LF; inhibition, % at 10 µM; hit rate 0.12% among 360,000; AID 588501; P15917; further: plate controls were buffer without enzyme for full effect and enzyme alone for no effect
BoNT A protease: BoNT A light chain protease inhibition | inhibition, % at 10 µM | hit rate 0.17% among 360,000 | AID 588499 | multiplex microsphere protease substrate cleavage, flow cytometry; further: plate controls were buffer without enzyme for full effect and enzyme alone for no effect
BoNT-F LC inh: inhibitors of Botulinum neurotoxin F light chain protease. AID 588497. inhibition, % at 10 µM. hit rate 0.22% among 360,000. Multiplex microsphere protease cleavage assay, flow cytometry; in the data active means inhibition above about 35%, passing the limit was not always enough; inconclusive means no clear call, values can overlap the other calls; further: plate controls were buffer without enzyme for full effect and enzyme alone for no effect
PfHsp40 rescue: restores yeast growth despite PfHsp40 toxicity; S. cerevisiae expressing PfHsp40, growth rescue, ATP luminescence; growth rescue, % at 12.5 µM; hit rate 0.68% among 340,000; AID 504582; in the data active means growth rescue above about 28%, passing the limit was not always enough; inconclusive means no clear call, values can overlap the other calls;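 further: yeast W303a lacking pdr1 and pdr3 grown in galactose medium; growth measured after three days at 30 °C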
* = called active by the depositor; i = inactive; ? = inconclusive; · = no result shown. Shown are actives, neighbours in structure and some others; about 4.3% of the full set was active somewhere. Unless noted, no stated cut-off is given here; in the data, active means inhibition above about 30%; inconclusive means no clear call, values can overlap the other calls; inactive means below that.

SMILES	MazF activator	Bead autofluor	Anthrax LF prot	BoNT A protease	BoNT-F LC inh	PfHsp40 rescue
CCc1ccc(-c2csc3[n+]2CCN3C(C)=O)cc1	-2.8	9757	-5.6	1.1	1.1	93.1*
CC(=O)n1cc(/C=C2/N=C(c3ccccc3)OC2=O)c2ccccc21	148.7*	10609	-0.3	1.8	7.7	-0.9
Cc1ccc(S(=O)(=O)N(CC(=O)N2CCOCC2)C2CCCCC2)cc1	-0.8	23611*	-2.8	?	-6.5	-0.1
CCCCOc1ccc(C(=O)N2CCCC2)cc1	5.6	16482*	-0.3	?	-0.8	-0.7
N=c1n(CCN2CCOCC2)c2ccccc2n1Cc1ccccc1Br	6.2	19620*	-1.4	0.4	-0.7	-0.7
Cc1ccccc1CN1C(=O)c2ccccc2C1c1nnnn1C(C)C (stereo not drawn)	·	4088	-6.3	-0.1	4.9	·
CC1=CC(c2ccc(Cl)cc2)n2nc(NS(=O)(=O)c3ccc(C)cc3)nc2N1 (stereo not drawn)	1.9	23033*	-1.7	0.7	-1.8	0.0
CC(C)(C(=O)c1ccccc1)/[N+]([O-])=C/c1ccccc1	1.6	23931*	-1.2	-1.2	0.0	0.4
Cc1ccc(S(=O)(=O)N2CCCCC2)cc1NC(=O)C1COc2ccccc2O1 (stereo not drawn)	1.9	3972	-4.1	-0.4	-5.8	·
Cn1c(SCC(=O)N2CCOCC2)nnc1-c1ccco1	-1.8	6030	-1.3	-0.8	-5.7	-0.5
c1ccc(COc2cccc(CN3CCc4ccccc4C3)c2)cc1	-3.0	3704	-0.1	0.4	0.5	-1.6
CCn1cc(/C=C/c2cc[n+](C)cc2)c2ccccc21	i	7776	3.7	-9.4	-1.5	-0.5
N#Cc1c(=O)c2nc(NCc3ccccc3)ncc2n2ccccc12	-4.4	23674*	3.4	0.1	-0.3	0.2
COc1ccc(NS(=O)(=O)c2cn(C)nc2C)cc1	-3.6	·	·	·	·	-0.5
Cc1nc2ccc(NC(=O)c3ccc(N4C(=O)CCC4=O)cc3)cc2s1	5.8	4535	-1.7	0.3	3.1	1.1
CCn1c(COc2ccc(=O)n(-c3ccccc3)n2)nnc1SCc1ccccc1	-0.7	21225*	-0.9	-2.1	-4.9	0.1
CC(C)NCC(O)COc1cccc2ccccc12 (stereo not drawn)	1.8	·	·	-0.5	·	-2.7
CSc1nnc(N2C(=O)C(O)=C(C(=O)c3ccc(C)o3)C2c2ccc(C)cc2)s1 (stereo not drawn)	253.7*	6400	-0.8	1.9	4.6	-0.9
CCOC(=O)C1=C(C)C(c2ccc(OC)cc2OC)NC(=O)N1 (stereo not drawn)	1.6	2955	4.2	0.8	-3.3	0.0
COc1ccc(Nc2c[nH]c(=O)[nH]c2=O)cc1	12.5	4184	-3.3	-0.7	-8.4	0.3
O=C(Nc1cccc(C(F)(F)F)c1)Oc1ccc(Cl)c2cccnc12	8.1	3162	20.7	-2.0	-11.7	124.7*
Cc1cc(S(=O)(=O)Nc2c(C)ccc3nsnc23)ccc1F	-8.1	16194*	2.4	1.2	3.3	1.0
O=C(NC1CCCC1)c1ccc(CS(=O)(=O)Cc2ccccc2F)o1	4.9	5803	-2.3	0.0	0.5	-0.4
Cc1ccn(CCSCC(=O)O)n1	-7.3	22249*	-3.4	?	1.6	0.4
O=C(Cc1cccc(NC(=O)C2CCN(C(=O)C3CC3)CC2)c1)Nc1cccc(C(=O)N2CCCCC2)c1	2.5	3800	-4.4	-0.8	2.8	-1.5
SMILES	MazF activator	Bead autofluor	Anthrax LF prot	BoNT A protease	BoNT-F LC inh	PfHsp40 rescue
Cc1nc(-n2cc(F)c(=O)[nH]c2=O)c2nc(C)oc2n1	-8.1	17089*	-4.2	-2.5	-4.2	2.6
CC(C)N=C1NN=C(c2ccc(Cl)c(Cl)c2)CS1	0.0	4297	0.2	0.5	-9.4	-1.5
COC(=O)CSc1nnc(-c2ccc(S(=O)(=O)NCc3ccccc3Cl)cc2)o1	-1.8	21867*	-0.5	1.0	0.8	0.4
Cc1cc(C(=O)NNS(=O)(=O)c2cccc(Cl)c2)nn1C(C)(C)C	-0.1	4787	-4.6	?	?	-1.5
C=CCn1cnc2c(c1=O)c1nc3ccccc3nc1n2/N=C/c1ccccn1	2.3	20073*	-0.8	-1.9	-2.6	-0.1
CSc1ccc(-c2cc3c(c4c2ccn4C)C2CCC3C2)cc1 (stereo not drawn)	·	6020	1.0	1.2	-17.3	·
Cc1cccc(OC(=O)CN2C(=O)C3C4CCC(C4)C3C2=O)c1C (stereo not drawn)	-2.7	23771*	-0.2	0.6	-2.6	-1.2
O=C(NCc1cccc(C(F)(F)F)c1)c1csc(COCCO)n1	·	2784	-8.1	0.9	-5.5	·
